# Test results as given in PubChem BioAssay (NCI).
# This is part of a sample that, as a whole, favours compounds with a hit. Of some 79,000 tested, about 15% had one in any assay. Unmarked numbers belong to inactive results. The source made the active and inactive calls. Cut-off read from the data, not from the text of the source: active = growth inhibition above about 70%; inactive = the rest.
# What was measured:
# [1] = NCI Yeast Anticancer Drug Screen. Data for the rad52 strain (AID 147);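 note: 0% = growth of vehicle-treated control cultures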; details: S. cerevisiae rad52 mutant growth inhibition, active compounds read high
# How it was run: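 The repair-mutant yeast strain was incubated with compounds, then growth was read and inhibition derived relative to vehicle.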
# [2] = NCI Yeast Anticancer Drug Screen. Data for the wt1 strain (AID 149);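 note: 0% = growth of vehicle-treated wt1 cultures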; details: S. cerevisiae wt1 strain (SPY 50644) growth inhibition, active compounds read high
# How it was run: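 wt1 yeast, compound-treated; % growth inhibition vs vehicle control.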
# [3] = NCI Yeast Anticancer Drug Screen. Data for the rad50EPP+ strain (AID 151);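 note: 0% = growth of vehicle-treated control cultures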; details: S. cerevisiae rad50 mutant strain, active compounds read high
# How it was run: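 Vehicle-normalised growth inhibition; rad50EPP+ yeast strain, altered in DNA damage repair, compound-treated.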
# [4] = NCI Yeast Anticancer Drug Screen. Data for the mgt1 strain (AID 153); details: S. cerevisiae mgt1 mutant growth inhibition, active compounds read high
# How it was run: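 Vehicle-normalized growth inhibition is determined in mgt1 yeast, a strain selected for a defined alteration in DNA repair or cell cycle control.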
# [5] = NCI Yeast Anticancer Drug Screen. Data for the rad50 strain (AID 155);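 note: 0% = growth of vehicle-only cultures of the same strain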; details: S. cerevisiae rad50 strain growth inhibition, active compounds read high
# How it was run: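 Genetically altered yeast (DNA repair pathway); compound treatment; growth inhibition vs vehicle ctrl.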
# [6] = NCI Yeast Anticancer Drug Screen. Data for the mec2-1 strain (AID 157); details: S. cerevisiae mec2-1 strain, active compounds read high
# How it was run: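 Mutant yeast (mec2-1) grown with compound; growth inhibition relative to vehicle control reported.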
# [7] = NCI Yeast Anticancer Drug Screen. Data for the rad14 strain (AID 159);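 note: 0% = growth of vehicle-treated control cultures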; details: S. cerevisiae rad14 strain growth inhibition, active compounds read high
# How it was run: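 Test compounds were applied to a repair-deficient yeast strain. Its growth was then compared with that of cultures given vehicle alone, and inhibition was expressed relative to those controls.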
# [8] = NCI Yeast Anticancer Drug Screen. Data for the sgs1 mgt1 strain (AID 161);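 note: 0% = growth of cultures given vehicle only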; details: S. cerevisiae sgs1 mgt1 strain, active compounds read high
# How it was run: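 Yeast cells carrying a defined DNA-repair defect were exposed to test compounds. Growth inhibition was measured relative to vehicle-treated controls.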
# [9] = NCI Yeast Anticancer Drug Screen. Data for the CLN2oe strain (AID 163);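 note: 0% = growth of vehicle-only control cultures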; details: S. cerevisiae CLN2oe strain, active compounds read high
# How it was run: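 Compounds are applied to yeast harbouring a defined cell-cycle control change; reduced growth compared with vehicle-treated controls gives the value.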
# [10] = NCI Yeast Anticancer Drug Screen. Data for the cln2 rad14 strain (AID 165);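 note: 0% = growth equal to vehicle treated cultures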; details: S. cerevisiae cln2 rad14 strain, active compounds read high
# How it was run: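 Readout is yeast growth inhibition versus vehicle-treated controls, using a strain with cln2 and rad14 alterations exposed to compound.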
# [11] = NCI Yeast Anticancer Drug Screen. Data for the bub3 strain (AID 167); details: S. cerevisiae bub3 mutant strain, active compounds read high
# How it was run: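 Yeast carrying a defined mutation is treated with each compound, and growth is compared with that of vehicle-exposed cells to give inhibition.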
# [12] = NCI Yeast Anticancer Drug Screen. Data for the wt2 strain (AID 169);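 note: 0% = growth of vehicle-treated yeast cultures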; details: S. cerevisiae wt2 strain growth inhibition, active compounds read high
# How it was run: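 Against vehicle-treated controls, the growth of yeast exposed to each compound was compared, and the inhibition was recorded.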
# [13] = NCI Yeast Anticancer Drug Screen. Data for the mlh1 strain (AID 171);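 note: 0% = growth of vehicle-treated control cultures of the same strain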; details: S. cerevisiae mlh1 strain growth inhibition, active compounds read high
# How it was run: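 Measured: yeast growth. Reference: vehicle-treated controls. Organism: strain with a defined alteration affecting DNA damage repair or cell cycle control, treated with compound.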
# [14] = NCI Yeast Anticancer Drug Screen. Data for the sgs1 strain (AID 173);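 note: 0% = growth of vehicle-only control cultures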; details: S. cerevisiae sgs1 mutant, active compounds read high
# How it was run: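 Each compound was added to cultures of the altered yeast strain. Growth was recorded, and inhibition was derived by comparison with vehicle controls.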
# [15] = NCI Yeast Anticancer Drug Screen. Data for the mlh1 rad18 strain (AID 175); details: S. cerevisiae mlh1 rad18 strain growth inhibition, active compounds read high
# How it was run: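 Genetically defined yeast (DNA repair-deficient) exposed to compounds; growth inhibition determined relative to vehicle.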
# [16] = NCI Yeast Anticancer Drug Screen. Data for the rad18 strain (AID 177); details: S. cerevisiae rad18 mutant growth inhibition, active compounds read high
# How it was run: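 Vehicle-treated cultures served as the baseline for scoring compound-induced growth inhibition in DNA-repair-mutant yeast.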
# [17] = at 5.0 µM (retest, dose inferred, filed as 0.5)
# [18] = at 50.0 µM (retest, dose inferred, filed as 5.0)
compound,measurement,setting,value
CCCN(CCC)c1c([N+](=O)[O-])cc(S(N)(=O)=O)cc1[N+](=O)[O-],growth inhibition,[1]; at 1.2 µM,8%
same,growth inhibition,[1]; at 3.7 µM,25%
same,growth inhibition,[1]; at 11.0 µM,28%
same,growth inhibition,[1]; at 33.0 µM,60%
same,growth inhibition,[1]; at 100.0 µM,23%
same,growth inhibition,[2]; at 1.2 µM,10%
same,growth inhibition,[2]; at 3.7 µM,6%
same,growth inhibition,[2]; at 11.0 µM,18%
same,growth inhibition,[2]; at 33.0 µM,19%
same,growth inhibition,[2]; at 100.0 µM,7%
same,growth inhibition,[3]; at 1.2 µM,-23%
same,growth inhibition,[3]; at 3.7 µM,-33%
same,growth inhibition,[3]; at 11.0 µM,-31%
same,growth inhibition,[3]; at 33.0 µM,-23%
same,growth inhibition,[3]; at 100.0 µM,-22%
same,growth inhibition,[4]; at 1.2 µM,-1%
same,growth inhibition,[4]; at 3.7 µM,0%
same,growth inhibition,[4]; at 11.0 µM,-11%
same,growth inhibition,[4]; at 33.0 µM,25%
same,growth inhibition,[4]; at 100.0 µM,-2%
same,growth inhibition,[5]; at 1.2 µM,14%
same,growth inhibition,[5]; at 3.7 µM,12%
same,growth inhibition,[5]; [17],-5%
same,growth inhibition,[5]; at 11.0 µM,33%
same,growth inhibition,[5]; at 33.0 µM,44%
same,growth inhibition,[5]; [18],26%
same,growth inhibition,[5]; at 50.0 µM,63.4%
same,growth inhibition,[5]; at 100.0 µM,15%
same,growth inhibition,[6]; at 1.2 µM,-7%
same,growth inhibition,[6]; at 3.7 µM,0%
same,growth inhibition,[6]; [17],-13%
same,growth inhibition,[6]; at 11.0 µM,-25%
same,growth inhibition,[6]; at 33.0 µM,32%
same,growth inhibition,[6]; [18],15%
same,growth inhibition,[6]; at 50.0 µM,51.8%
same,growth inhibition,[6]; at 100.0 µM,-2%
same,growth inhibition,[7]; at 1.2 µM,-11%
same,growth inhibition,[7]; at 3.7 µM,-18%
same,growth inhibition,[7]; at 11.0 µM,-24%
same,growth inhibition,[7]; at 33.0 µM,29%
same,growth inhibition,[7]; at 100.0 µM,-2%
same,growth inhibition,[8]; [17],-11%
same,growth inhibition,[8]; [18],35%
same,growth inhibition,[8]; at 50.0 µM,47.7%
same,growth inhibition,[9]; at 1.2 µM,-11%
same,growth inhibition,[9]; at 3.7 µM,-3%
same,growth inhibition,[9]; at 11.0 µM,-4%
same,growth inhibition,[9]; at 33.0 µM,30%
same,growth inhibition,[9]; at 100.0 µM,2%
same,growth inhibition,[10]; [17],2%
same,growth inhibition,[10]; [18],73% (active)
same,growth inhibition,[10]; at 50.0 µM,85.3% (active)
same,growth inhibition,[11]; at 1.2 µM,-13%
same,growth inhibition,[11]; at 3.7 µM,-22%
same,growth inhibition,[11]; [17],4%
same,growth inhibition,[11]; at 11.0 µM,-17%
same,growth inhibition,[11]; at 33.0 µM,32%
same,growth inhibition,[11]; [18],80% (active)
same,growth inhibition,[11]; at 50.0 µM,89.5% (active)
same,growth inhibition,[11]; at 100.0 µM,-9%
same,growth inhibition,[12]; at 1.2 µM,-6%
same,growth inhibition,[12]; at 3.7 µM,-2%
same,growth inhibition,[12]; at 11.0 µM,-7%
same,growth inhibition,[12]; at 33.0 µM,3%
same,growth inhibition,[12]; at 100.0 µM,-2%
same,growth inhibition,[13]; at 1.2 µM,-27%
same,growth inhibition,[13]; at 3.7 µM,-28%
same,growth inhibition,[13]; at 11.0 µM,-16%
same,growth inhibition,[13]; at 33.0 µM,31%
same,growth inhibition,[13]; at 100.0 µM,-6%
same,growth inhibition,[14]; at 1.2 µM,3%
same,growth inhibition,[14]; at 3.7 µM,10%
same,growth inhibition,[14]; at 11.0 µM,16%
same,growth inhibition,[14]; at 33.0 µM,30%
same,growth inhibition,[14]; at 100.0 µM,6%
same,growth inhibition,[15]; [17],9%
same,growth inhibition,[15]; [18],70% (active)
same,growth inhibition,[15]; at 50.0 µM,72.9% (active)
same,growth inhibition,[16]; at 1.2 µM,-8%
same,growth inhibition,[16]; at 3.7 µM,-1%
same,growth inhibition,[16]; at 11.0 µM,6%
same,growth inhibition,[16]; at 33.0 µM,50%
same,growth inhibition,[16]; at 100.0 µM,0%
